Reference: ChEMBL document CHEMBL2218924, “A broad activity screen in support of a chemogenomic map for kinase signalling research and drug discovery” (Biochem J, 2013)

How the values were obtained:
[1] = biological target: Death-associated protein kinase 1 (Homo sapiens) (UniProt P53355); conditions: at 10 µM
[2] = biological target: Death-associated protein kinase 2 (Homo sapiens) (UniProt Q9UIK4); conditions: at 1 µM
[3] = biological target: Death-associated protein kinase 2 (Homo sapiens) (UniProt Q9UIK4); conditions: at 10 µM
[4] = biological target: T1, Serine/threonine-protein kinase DCLK2 (Homo sapiens) (UniProt Q8N568); conditions: at 1 µM
T1 sequence (whole entry): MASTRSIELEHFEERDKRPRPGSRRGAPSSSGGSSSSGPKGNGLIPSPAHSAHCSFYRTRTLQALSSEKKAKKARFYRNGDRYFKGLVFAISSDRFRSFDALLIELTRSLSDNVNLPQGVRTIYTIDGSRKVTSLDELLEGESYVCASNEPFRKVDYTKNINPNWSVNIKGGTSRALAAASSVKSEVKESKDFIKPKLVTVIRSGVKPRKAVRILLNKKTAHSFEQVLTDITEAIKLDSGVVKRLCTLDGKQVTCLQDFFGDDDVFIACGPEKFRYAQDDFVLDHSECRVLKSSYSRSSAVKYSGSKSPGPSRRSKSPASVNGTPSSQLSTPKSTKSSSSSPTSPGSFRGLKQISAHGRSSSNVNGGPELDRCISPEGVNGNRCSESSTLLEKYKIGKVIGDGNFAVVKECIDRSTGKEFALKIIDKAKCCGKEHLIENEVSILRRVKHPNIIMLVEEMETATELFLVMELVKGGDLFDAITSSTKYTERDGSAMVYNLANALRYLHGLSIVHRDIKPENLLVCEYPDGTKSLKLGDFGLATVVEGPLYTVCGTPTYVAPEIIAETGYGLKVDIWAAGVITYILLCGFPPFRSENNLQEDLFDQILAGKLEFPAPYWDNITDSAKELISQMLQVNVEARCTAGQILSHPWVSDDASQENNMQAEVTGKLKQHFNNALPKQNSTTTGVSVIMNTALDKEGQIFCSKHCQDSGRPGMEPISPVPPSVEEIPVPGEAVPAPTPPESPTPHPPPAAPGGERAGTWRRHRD

[5] = biological target: T1, Serine/threonine-protein kinase DCLK2 (Homo sapiens); conditions: at 10 µM
[6] = biological target: T2, Discoidin domain-containing receptor 2 (Homo sapiens) (UniProt Q16832); conditions: at 1 µM
T2 sequence (whole entry): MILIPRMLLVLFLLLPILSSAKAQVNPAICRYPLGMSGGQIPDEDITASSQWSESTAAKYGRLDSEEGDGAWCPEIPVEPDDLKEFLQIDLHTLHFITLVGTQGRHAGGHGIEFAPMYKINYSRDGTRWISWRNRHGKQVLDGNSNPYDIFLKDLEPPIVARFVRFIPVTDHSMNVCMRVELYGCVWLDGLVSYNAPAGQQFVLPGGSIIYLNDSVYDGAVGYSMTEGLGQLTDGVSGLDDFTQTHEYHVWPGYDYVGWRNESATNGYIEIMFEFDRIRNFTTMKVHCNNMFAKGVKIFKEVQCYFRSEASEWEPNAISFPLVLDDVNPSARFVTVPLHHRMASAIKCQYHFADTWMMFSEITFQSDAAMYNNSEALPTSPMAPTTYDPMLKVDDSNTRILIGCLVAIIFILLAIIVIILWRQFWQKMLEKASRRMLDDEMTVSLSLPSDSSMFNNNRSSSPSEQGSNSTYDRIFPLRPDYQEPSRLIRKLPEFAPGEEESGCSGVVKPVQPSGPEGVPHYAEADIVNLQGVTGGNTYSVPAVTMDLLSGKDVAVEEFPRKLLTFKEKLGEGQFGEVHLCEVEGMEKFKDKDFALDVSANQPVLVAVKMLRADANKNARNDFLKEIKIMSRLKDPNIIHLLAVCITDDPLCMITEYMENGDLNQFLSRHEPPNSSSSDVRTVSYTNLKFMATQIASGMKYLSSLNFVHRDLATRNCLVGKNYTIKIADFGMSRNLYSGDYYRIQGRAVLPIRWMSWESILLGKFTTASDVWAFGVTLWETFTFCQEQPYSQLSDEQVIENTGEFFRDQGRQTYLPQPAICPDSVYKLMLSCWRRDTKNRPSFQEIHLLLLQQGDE

[7] = biological target: T2, Discoidin domain-containing receptor 2 (Homo sapiens); conditions: at 10 µM
[8] = biological target: T3, Myotonin-protein kinase (Homo sapiens) (UniProt Q09013); conditions: at 1 µM
T3 sequence (whole entry): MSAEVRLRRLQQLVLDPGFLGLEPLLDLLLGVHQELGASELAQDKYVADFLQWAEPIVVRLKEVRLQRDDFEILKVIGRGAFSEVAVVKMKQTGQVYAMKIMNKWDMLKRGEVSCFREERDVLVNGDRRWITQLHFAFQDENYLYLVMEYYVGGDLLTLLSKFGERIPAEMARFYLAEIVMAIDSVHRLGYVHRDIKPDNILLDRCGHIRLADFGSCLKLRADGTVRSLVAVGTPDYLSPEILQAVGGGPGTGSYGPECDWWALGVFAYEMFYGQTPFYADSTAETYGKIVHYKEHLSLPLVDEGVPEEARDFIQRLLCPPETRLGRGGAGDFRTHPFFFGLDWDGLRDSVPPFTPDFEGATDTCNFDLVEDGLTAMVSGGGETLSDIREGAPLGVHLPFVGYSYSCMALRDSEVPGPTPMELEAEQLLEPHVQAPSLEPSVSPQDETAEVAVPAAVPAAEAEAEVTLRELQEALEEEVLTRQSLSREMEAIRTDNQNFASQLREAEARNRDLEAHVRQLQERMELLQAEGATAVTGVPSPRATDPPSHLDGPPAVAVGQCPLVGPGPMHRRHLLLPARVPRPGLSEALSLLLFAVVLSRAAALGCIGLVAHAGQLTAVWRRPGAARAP

[9] = biological target: T3, Myotonin-protein kinase (Homo sapiens); conditions: at 10 µM
[10] = biological target: T4, Serine/threonine-protein kinase 17A (Homo sapiens) (UniProt Q9UEE5); conditions: at 1 µM
T4 sequence (whole entry): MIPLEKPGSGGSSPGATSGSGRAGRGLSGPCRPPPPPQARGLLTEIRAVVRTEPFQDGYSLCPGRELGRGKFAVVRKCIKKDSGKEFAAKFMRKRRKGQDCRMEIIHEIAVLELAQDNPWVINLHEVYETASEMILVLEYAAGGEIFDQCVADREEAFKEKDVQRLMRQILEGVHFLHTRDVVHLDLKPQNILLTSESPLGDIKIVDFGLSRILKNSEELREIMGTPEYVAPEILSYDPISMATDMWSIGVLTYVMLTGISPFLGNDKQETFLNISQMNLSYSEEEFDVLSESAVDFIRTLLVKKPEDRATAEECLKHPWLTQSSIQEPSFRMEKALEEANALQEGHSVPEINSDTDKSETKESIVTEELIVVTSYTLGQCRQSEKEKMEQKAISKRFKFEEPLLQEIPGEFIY

[11] = biological target: T4, Serine/threonine-protein kinase 17A (Homo sapiens); conditions: at 10 µM
[12] = biological target: T5, Dual specificity tyrosine-phosphorylation-regulated kinase 2 (Homo sapiens) (UniProt Q92630); conditions: at 1 µM
T5 sequence (whole entry): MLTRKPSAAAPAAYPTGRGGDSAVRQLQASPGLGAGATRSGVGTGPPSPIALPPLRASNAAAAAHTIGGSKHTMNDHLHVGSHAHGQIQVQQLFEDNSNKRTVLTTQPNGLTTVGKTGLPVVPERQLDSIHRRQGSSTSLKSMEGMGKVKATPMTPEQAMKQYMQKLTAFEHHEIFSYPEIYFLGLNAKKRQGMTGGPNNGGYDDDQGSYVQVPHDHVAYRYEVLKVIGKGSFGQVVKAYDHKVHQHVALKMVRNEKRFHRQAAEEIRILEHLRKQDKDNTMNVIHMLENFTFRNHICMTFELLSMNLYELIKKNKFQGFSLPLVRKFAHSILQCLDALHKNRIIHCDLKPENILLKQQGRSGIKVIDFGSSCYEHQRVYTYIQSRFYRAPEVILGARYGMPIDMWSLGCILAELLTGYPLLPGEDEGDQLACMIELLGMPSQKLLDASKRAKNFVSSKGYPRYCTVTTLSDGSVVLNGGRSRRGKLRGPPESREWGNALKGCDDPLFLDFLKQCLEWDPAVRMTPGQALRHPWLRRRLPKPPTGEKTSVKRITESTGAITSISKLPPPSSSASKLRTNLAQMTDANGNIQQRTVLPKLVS

[13] = biological target: T5, Dual specificity tyrosine-phosphorylation-regulated kinase 2 (Homo sapiens); conditions: at 10 µM
[14] = biological target: T6, Ephrin type-A receptor 1 (Homo sapiens) (UniProt P21709); conditions: at 1 µM
T6 sequence (whole entry): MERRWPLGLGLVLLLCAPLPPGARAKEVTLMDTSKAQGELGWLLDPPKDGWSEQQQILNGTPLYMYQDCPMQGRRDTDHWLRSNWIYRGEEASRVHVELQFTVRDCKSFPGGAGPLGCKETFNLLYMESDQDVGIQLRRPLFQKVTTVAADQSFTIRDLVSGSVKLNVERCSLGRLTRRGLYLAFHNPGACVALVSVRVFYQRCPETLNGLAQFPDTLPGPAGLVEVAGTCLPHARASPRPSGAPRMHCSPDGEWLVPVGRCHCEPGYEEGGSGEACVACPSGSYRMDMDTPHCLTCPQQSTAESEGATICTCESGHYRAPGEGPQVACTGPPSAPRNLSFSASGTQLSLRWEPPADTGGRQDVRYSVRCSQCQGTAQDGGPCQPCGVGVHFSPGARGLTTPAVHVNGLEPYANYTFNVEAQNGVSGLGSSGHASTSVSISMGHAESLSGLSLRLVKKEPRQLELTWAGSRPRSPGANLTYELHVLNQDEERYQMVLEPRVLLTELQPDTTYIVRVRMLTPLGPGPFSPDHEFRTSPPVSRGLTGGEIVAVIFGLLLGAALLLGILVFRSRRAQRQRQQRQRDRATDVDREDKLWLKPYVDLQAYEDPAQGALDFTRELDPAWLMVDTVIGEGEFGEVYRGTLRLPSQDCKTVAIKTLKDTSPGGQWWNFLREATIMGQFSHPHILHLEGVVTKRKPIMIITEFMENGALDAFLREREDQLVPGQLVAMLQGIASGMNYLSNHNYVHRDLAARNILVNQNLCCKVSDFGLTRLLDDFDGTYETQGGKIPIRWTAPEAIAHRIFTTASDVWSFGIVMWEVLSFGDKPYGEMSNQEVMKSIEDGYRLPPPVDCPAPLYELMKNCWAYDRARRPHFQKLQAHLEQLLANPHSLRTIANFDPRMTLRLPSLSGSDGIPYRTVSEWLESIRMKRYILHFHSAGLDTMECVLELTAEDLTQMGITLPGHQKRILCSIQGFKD

[15] = biological target: T6, Ephrin type-A receptor 1 (Homo sapiens); conditions: at 10 µM
[16] = biological target: Ephrin type-A receptor 2 (Homo sapiens) (UniProt P29317); conditions: at 1 µM
Chain of Ephrin type-A receptor 2 (Homo sapiens) (P29317 whole entry): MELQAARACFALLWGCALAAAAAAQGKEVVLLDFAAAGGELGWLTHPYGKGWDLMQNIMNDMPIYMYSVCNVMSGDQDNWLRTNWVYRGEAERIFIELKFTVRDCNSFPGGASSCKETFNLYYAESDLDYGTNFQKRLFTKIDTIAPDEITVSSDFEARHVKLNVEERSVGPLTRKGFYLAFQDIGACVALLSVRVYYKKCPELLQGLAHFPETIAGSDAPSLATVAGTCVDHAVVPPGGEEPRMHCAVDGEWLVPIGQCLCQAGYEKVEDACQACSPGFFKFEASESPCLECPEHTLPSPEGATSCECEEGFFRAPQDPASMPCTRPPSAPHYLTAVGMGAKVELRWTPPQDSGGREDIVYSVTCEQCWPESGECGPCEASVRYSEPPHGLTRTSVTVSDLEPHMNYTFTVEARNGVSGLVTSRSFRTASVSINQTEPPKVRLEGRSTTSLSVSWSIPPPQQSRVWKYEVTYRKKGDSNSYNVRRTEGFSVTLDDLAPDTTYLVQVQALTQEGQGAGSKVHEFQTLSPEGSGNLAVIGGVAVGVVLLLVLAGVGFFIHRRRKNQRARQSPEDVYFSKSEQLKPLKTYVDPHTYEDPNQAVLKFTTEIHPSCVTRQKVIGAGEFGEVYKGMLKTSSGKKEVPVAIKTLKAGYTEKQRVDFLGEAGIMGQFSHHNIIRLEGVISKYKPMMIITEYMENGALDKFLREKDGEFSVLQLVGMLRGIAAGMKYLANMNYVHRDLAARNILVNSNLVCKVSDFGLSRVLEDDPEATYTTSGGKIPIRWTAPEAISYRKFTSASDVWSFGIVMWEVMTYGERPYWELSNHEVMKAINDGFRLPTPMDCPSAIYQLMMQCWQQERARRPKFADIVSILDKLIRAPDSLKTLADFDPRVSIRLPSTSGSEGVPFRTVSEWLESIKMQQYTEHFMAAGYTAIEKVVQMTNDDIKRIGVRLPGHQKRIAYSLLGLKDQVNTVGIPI

[17] = biological target: Ephrin type-A receptor 2 (Homo sapiens) (UniProt P29317); conditions: at 10 µM
[18] = biological target: T7, Ephrin type-A receptor 3 (Homo sapiens) (UniProt P29320); conditions: at 1 µM
T7 sequence (whole entry): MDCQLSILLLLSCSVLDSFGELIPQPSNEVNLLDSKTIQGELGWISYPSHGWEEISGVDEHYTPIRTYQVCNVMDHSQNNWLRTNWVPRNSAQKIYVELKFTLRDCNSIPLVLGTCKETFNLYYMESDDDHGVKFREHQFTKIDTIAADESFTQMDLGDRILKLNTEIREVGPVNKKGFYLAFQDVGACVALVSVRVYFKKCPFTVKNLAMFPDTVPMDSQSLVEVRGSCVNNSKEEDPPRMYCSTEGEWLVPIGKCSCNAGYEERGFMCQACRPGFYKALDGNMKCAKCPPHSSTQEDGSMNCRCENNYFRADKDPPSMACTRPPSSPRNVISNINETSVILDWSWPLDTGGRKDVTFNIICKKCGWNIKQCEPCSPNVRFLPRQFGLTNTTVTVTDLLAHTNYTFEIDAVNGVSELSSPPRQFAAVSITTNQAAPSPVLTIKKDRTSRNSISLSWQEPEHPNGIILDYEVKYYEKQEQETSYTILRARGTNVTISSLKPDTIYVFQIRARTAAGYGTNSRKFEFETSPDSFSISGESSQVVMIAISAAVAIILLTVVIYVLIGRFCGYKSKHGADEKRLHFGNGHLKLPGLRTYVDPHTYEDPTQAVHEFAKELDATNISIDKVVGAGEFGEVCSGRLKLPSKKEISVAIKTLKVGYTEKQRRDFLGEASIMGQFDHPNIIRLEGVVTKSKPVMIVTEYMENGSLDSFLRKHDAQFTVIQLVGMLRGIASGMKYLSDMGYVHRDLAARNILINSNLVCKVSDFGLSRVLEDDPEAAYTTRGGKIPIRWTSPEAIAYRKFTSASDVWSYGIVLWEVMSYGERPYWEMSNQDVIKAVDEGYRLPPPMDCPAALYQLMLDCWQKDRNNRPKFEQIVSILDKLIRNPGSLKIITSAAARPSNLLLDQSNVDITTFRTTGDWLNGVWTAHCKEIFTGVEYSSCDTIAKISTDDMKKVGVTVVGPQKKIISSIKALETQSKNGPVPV

[19] = biological target: Epidermal growth factor receptor (Homo sapiens) (UniProt P00533); conditions: at 1 µM
Chain of Epidermal growth factor receptor (Homo sapiens) (P00533 whole entry): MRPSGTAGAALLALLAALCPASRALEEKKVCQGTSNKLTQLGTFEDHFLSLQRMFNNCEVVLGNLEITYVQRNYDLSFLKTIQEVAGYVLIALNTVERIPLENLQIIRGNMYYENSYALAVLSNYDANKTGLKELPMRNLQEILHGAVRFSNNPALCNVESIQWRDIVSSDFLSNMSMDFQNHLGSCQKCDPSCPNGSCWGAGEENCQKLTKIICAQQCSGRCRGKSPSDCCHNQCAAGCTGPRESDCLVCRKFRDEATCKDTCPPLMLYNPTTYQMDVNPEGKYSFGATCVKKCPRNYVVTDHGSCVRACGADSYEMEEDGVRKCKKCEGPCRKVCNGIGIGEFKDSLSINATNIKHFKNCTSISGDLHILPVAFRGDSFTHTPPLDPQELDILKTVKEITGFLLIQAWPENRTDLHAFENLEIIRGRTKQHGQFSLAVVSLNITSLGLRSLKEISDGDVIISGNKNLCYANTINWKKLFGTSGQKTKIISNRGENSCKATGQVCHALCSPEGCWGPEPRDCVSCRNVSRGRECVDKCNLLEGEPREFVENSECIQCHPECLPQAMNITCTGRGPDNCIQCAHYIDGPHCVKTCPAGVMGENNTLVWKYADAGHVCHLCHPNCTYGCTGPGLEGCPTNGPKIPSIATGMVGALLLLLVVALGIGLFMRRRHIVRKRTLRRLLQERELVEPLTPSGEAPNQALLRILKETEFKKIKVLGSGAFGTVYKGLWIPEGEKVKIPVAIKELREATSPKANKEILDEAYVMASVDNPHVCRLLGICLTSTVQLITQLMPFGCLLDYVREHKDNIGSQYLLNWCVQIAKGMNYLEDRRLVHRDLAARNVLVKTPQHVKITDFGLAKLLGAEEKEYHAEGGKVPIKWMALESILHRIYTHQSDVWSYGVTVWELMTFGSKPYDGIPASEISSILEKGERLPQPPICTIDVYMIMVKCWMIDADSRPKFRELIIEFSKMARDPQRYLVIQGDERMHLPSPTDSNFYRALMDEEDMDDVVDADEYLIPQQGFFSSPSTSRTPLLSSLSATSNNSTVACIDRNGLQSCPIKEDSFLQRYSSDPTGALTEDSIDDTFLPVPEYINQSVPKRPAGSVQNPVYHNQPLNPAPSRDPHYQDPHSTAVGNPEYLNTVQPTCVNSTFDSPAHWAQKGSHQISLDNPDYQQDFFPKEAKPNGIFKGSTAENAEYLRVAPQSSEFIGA

[20] = biological target: Epidermal growth factor receptor (Homo sapiens) (UniProt P00533); conditions: at 10 µM

Chain of Death-associated protein kinase 1 (Homo sapiens) (P53355 whole entry, looked up): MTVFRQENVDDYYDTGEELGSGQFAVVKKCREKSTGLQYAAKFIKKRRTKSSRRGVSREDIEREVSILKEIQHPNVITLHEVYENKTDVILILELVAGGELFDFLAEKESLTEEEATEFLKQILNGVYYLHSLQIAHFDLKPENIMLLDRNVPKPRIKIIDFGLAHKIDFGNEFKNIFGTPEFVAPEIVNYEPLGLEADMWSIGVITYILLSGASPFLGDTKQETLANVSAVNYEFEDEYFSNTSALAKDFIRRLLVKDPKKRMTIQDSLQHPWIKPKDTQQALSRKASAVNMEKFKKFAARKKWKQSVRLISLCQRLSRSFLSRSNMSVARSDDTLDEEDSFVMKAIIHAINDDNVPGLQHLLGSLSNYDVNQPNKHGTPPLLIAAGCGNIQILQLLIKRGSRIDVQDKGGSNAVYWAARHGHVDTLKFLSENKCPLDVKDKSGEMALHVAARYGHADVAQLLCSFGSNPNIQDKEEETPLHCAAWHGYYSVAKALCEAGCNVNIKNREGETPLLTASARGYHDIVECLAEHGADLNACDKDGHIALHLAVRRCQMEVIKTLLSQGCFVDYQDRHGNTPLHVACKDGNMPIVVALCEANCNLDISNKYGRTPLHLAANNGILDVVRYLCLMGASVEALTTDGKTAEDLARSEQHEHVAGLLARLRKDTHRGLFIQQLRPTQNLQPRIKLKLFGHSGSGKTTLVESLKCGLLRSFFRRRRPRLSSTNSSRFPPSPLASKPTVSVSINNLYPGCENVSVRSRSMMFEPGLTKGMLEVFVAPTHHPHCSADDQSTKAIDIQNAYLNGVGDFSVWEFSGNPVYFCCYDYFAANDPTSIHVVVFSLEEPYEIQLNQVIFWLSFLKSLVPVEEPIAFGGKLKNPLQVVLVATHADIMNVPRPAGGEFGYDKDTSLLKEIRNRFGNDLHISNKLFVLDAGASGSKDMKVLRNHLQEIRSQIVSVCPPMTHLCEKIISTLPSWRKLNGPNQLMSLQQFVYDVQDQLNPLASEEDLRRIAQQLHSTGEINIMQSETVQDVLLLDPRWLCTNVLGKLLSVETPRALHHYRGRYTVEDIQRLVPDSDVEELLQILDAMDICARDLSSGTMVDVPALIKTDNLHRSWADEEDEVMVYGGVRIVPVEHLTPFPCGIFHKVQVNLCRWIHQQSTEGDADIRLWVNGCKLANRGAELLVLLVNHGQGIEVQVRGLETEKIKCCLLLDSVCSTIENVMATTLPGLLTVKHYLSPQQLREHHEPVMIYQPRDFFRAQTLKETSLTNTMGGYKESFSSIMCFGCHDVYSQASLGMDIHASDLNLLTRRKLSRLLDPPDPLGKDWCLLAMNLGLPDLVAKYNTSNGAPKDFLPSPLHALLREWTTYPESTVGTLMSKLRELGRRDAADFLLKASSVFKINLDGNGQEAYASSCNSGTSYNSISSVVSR
Chain of Death-associated protein kinase 2 (Homo sapiens) (Q9UIK4 whole entry, looked up): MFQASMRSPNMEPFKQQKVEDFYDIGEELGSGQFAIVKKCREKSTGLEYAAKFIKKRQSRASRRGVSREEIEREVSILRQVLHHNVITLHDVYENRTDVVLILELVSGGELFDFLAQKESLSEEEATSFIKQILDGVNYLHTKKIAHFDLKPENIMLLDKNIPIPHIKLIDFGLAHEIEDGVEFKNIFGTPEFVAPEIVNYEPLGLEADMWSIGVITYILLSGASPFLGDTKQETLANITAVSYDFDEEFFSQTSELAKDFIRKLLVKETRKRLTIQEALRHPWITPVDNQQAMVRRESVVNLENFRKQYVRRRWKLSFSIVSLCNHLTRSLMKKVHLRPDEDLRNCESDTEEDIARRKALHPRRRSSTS

SMILES	residual activity [1]	residual activity [2]	residual activity [3]	residual activity [4]	residual activity [5]	residual activity [6]	residual activity [7]	residual activity [8]	residual activity [9]	residual activity [10]	residual activity [11]	residual activity [12]	residual activity [13]	residual activity [14]	residual activity [15]	residual activity [16]	residual activity [17]	residual activity [18]	residual activity [19]	residual activity [20]
CC(=O)O/N=C1\C(=C2\C(=O)Nc3cc(Br)ccc32)Nc2ccccc21	84%	86%	65%	107%	94%	91%	71%	106%	89%	63%	31%	96%	92%	84%	71%	92%	59%	74%	–	–
Cn1cnc2cc3c(Nc4cccc(Br)c4)ncnc3cc21	99%	96%	113%	102%	110%	75%	60%	112%	111%	64%	28%	98%	79%	60%	49%	89%	62%	90%	–	–
CCN(CC)CCCCN1c2ccccc2Oc2ccc(Cl)cc21	99%	111%	109%	96%	104%	115%	90%	120%	136%	124%	138%	105%	103%	102%	124%	108%	109%	113%	124%	127%
